# A3G deaminase: inhibitors of human APOBEC3G DNA deaminase; inhibition, % at 20 µM; 330,000 tested, 0.28% active; recombinant A3G, ssDNA deamination FAM/TAMRA fluorescence; Q9HC16;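 active = inhibition of at least 40% at 20 µM, with no more than 30% in the related APOBEC3A deaminase screen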;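 note: plate controls were DMSO wells with A3G for no effect and wells lacking A3G enzyme for full effect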
# Target sequence (Q9HC16 whole entry, looked up): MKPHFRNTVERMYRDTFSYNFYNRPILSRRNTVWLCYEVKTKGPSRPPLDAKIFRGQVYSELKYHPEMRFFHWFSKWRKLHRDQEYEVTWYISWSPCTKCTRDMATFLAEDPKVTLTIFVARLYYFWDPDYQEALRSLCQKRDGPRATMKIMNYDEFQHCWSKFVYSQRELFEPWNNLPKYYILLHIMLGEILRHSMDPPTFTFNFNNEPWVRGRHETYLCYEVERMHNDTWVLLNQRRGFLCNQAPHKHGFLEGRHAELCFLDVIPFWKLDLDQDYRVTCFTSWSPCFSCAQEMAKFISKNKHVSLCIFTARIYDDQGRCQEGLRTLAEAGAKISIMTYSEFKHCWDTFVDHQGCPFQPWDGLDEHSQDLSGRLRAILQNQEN
# NTR1 ag: agonists of human neurotensin receptor NTR1. P30989. NTR1-U2OS beta-arrestin-GFP spot imaging, agonist mode. activation, % at 20 µM. 330,000 tested, 0.17% active;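 active = activation at or above 40% of the spot to cytoplasm intensity ratio, with at least 20 cells analyzed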;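 note: 0% = DMSO without peptide and 100% = 100 nM NTR1 peptide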
# APOBEC3A inh: inhibitors of human APOBEC3A DNA deaminase; P31941; recombinant A3A, FAM/TAMRA ssDNA deamination fluorescence; inhibition, % at 20 µM; 330,000 tested, 0.41% active; AID 493011;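 active = at least 40% inhibition at 20 µM here, with at most 30% in a related deaminase screen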;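 note: plate controls were A3A with DMSO for no effect and wells lacking A3A enzyme for full effect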
# AHR activator: activators of human aryl hydrocarbon receptor | AID 2796 | activation, % at 5 µM | AHR-responsive luciferase reporter cells, luminescence | 320,000 tested, 2.5% active; in the data active = activation above about 47%;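 note: 0% = vehicle wells and 100% = reference agonist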
# NTR1 ag confirm: confirmation of agonists of human NTR1 | activation, % at 20 µM | shares compounds with NTR1 ag | 480 tested, 38% active | AID 504550 | NTR1-U2OS beta-arrestin-GFP translocation imaging;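 active = mean activation at 20 µM of at least 40%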;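 note: 0% = DMSO without peptide and 100% = 100 nM NTR1 peptide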
# * hit, by the source's call; . = no result given. An excerpt weighted towards active compounds, which were near 3.2% of everything screened.
SMILES,A3G deaminase,NTR1 ag,APOBEC3A inh,AHR activator,NTR1 ag confirm
O=C(CSc1nnc(-c2cccc(F)c2)o1)N1CCCC1,-5,-1,0,1,.
CCCCCc1cc(=O)oc2c(C(CCN3CCCC(C)C3)c3ccc(N(C)C)cc3)c(OC)cc(OC)c12 (configuration not stated),-9,51*,-4,-1,53*
COc1ccc(-n2nc(C(=O)c3cccs3)cc(-c3nc4ccccc4[nH]3)c2=N)cc1,-3,76*,-3,10,13
CC1CCN(C(=O)COC(=O)Cc2ccc(Br)cc2)CC1,6,0,4,3,.
COC(=O)CN1C(=O)C2(C(C#N)=C(N)Oc3n[nH]c(-c4cccs4)c32)c2ccccc21 (configuration not stated),-6,53*,-2,5,-3
COC(=O)c1nc(NC(=S)NC(=O)c2cccs2)sc1C,5,3,1,39,.
CCc1cccc(CC)c1-n1c(SCC(=O)N2CCc3ccccc3C2)nnc1-c1cccnc1,-15,45*,-5,-1,64*
COc1cc(NC(=O)c2ccc(C)c([N+](=O)[O-])c2)ccc1NC(=O)c1ccco1,-10,4,4,3,.
CN(Cc1ccccc1)C1(CNC(=O)CCC(F)(F)F)Cc2ccccc2C1,-4,3,-5,1,.
Cc1cc(C)c2c(N=NN3CCOCC3)[nH]nc2n1,-1,-1,-2,15,.
C=C(C)COc1ccc(-c2nc(N)ncc2-c2ccc(OC)c(OC)c2)c(O)c1,-5,2,0,.,.
C[C@@H](NC(=O)c1[nH]cnc1C(=O)Nc1cccc(Cl)c1)c1ccccc1,-9,45*,-4,21,22
O=C(Nc1cccnc1)Nc1ccccc1Cl,-1,-1,-2,25,.
C/C(=N/Nc1cc(-c2ccccc2)nc(-c2ccccc2)n1)c1ccc(O)cc1,0,54*,1,66*,46*
O=C(/C=C/c1ccccc1F)c1cccc([N+](=O)[O-])c1,2,42*,1,58*,61*
Cc1cccc(NC(=O)c2nc[nH]c2C(=O)N[C@@H](Cc2ccccc2)C(=O)OC(C)(C)C)c1,-9,51*,-4,35,53*
Cn1ncc2c(Nc3cccc(Cl)c3)nc(Nc3cccc(Cl)c3)nc21,-5,64*,-1,29,29
c1ccc(N(c2ccccc2)c2nc(N3CCCC3)nc(-n3ccnc3)n2)cc1,-7,48*,-3,-2,19
Cc1cccc(NC(=O)c2nc[nH]c2C(=O)N[C@@H](CC(C)C)C(=O)OC(C)(C)C)c1,-2,52*,1,-1,24
O=C(Nc1ncc(Cc2ccc(Cl)cc2Cl)s1)c1ccc([N+](=O)[O-])cc1,0,48*,-3,0,7
C=CCn1c(-c2ccccc2)n[nH]c1=S,23,-2,-3,3,.
O=C(Nc1ccc(N2CCN(C(=O)c3ccccc3)CC2)cc1)c1cc2ccccc2o1,-2,64*,2,-15,86*
CC(C)C[C@H]1CN=C(Nc2ccccc2)N1CC1CCC(C(C)(C)C)CC1 (some centres not stated),-3,42*,-5,0,57*
C/C(=N\Nc1ccc2nncn2n1)c1cccs1,-5,0,-4,14,.
Cc1cc(C)n(-c2nc(N(c3ccccc3)c3ccccc3)nc(-n3nc(C)cc3C)n2)n1,-7,84*,-2,-1,75*
SMILES,A3G deaminase,NTR1 ag,APOBEC3A inh,AHR activator,NTR1 ag confirm
COc1cc(CC(NC(C)=O)C(=O)NC2CCN(C(=O)Nc3ccccc3C)CC2)cc(OC)c1 (configuration not stated),1,42*,3,1,-2
CCc1cc(-c2n[nH]c(C)c2Oc2ccc(C(C)C)cc2)c(O)cc1O,5,64*,4,14,30
COc1ccc(-c2csc(-n3ncc(-c4ccccn4)c3N)n2)cc1,-3,3,0,17,.
O=C(CSc1nc2ccccc2s1)CSc1nc2ccccc2s1,-7,1,-4,10,.
O=C(O)C1=CC[C@@H](c2ccc(Cl)cc2)N(S(=O)(=O)c2ccc(Cl)cc2)[C@H]1c1ccccc1,-8,40*,-5,0,4
Cc1cc(Cl)ccc1OC(C)C(=O)Nc1cnn(CCCC(=O)O)c1 (configuration not stated),-2,-1,-1,1,.
O=C(Nc1ccc(Oc2c(F)c(F)c(F)c(F)c2F)cc1)OC1CCN2Cc3ccccc3N=C12 (configuration not stated),5,40*,-1,4,54*
O=C(Nc1cccc(Cl)c1N1CCOCC1)c1cc([N+](=O)[O-])ccc1N1CCOCC1,-4,6,-3,-2,.
O=[N+]([O-])c1ccc2[nH]cc(S(=O)(=O)N3CCN(c4cccc(Cl)c4)CC3)c2c1,-4,41*,-3,-1,20
COc1cc2c(cc1OC)C(SC)=NC(C)(C)C2,-7,48*,-2,-1,80*
Cc1cccc(NC(=O)CN2CCN(C(=O)c3ccc(-c4nc5ccccc5s4)o3)CC2)c1C,-5,16,-3,.,.
CCOC(=O)C1CCN(S(=O)(=O)c2ccc3oc(=O)ccc3c2)CC1,1,0,-4,2,.
C[C@H](NC(=O)c1nc[nH]c1C(=O)NCc1ccc(CNC(=O)OC(C)(C)C)cc1)C(=O)OCc1ccccc1,-7,55*,-2,-1,56*
COc1cc2c3nnc(-c4ccc(F)cc4)c-3cn(Cc3ccccc3)c2cc1OC,-5,49*,-2,6,84*
OCCNc1nc(Nc2ccccc2Oc2ccccc2)nc(N2CCCC2)n1,-11,46*,-1,6,32
CC[C@@H](C(=O)[C@@H](C)[C@@H](O)[C@H](C)CCc1ccc(C)c(O)c1C(=O)O)[C@H]1O[C@](CC)([C@H]2CC[C@](O)(CC)[C@H](C)O2)C[C@@H]1C,-4,53*,-1,-4,62*
O=C(c1ccc(Cl)cc1)C(CN1CCCCC1)c1ccccc1 (configuration not stated),-5,50*,-1,-1,60*
Nc1ccc(-c2nc3cc(N)ccc3o2)cc1,-9,1,-3,4,.
CCN(CC)S(=O)(=O)c1cccc(NC(=O)CNc2cccc(S(=O)(=O)N3CCOCC3)c2)c1,-5,-1,0,-9,.
COc1ccccc1/C=C\C=N\n1c(-c2ccc(Cl)cc2)n[nH]c1=S,-8,49*,-6,17,9
CC(C)C[C@H](NC(=O)c1[nH]cnc1C(=O)Nc1ccc(Cl)cc1)C(=O)OC(C)(C)C,-5,56*,1,5,32
COc1ccc(-c2cc(-c3cc(C)ccc3O)[nH]n2)cc1,-5,44*,-1,27,14
